Results reported in the supplement of paper PMC11732987, “Enantioselective OTUD7B fragment discovery through chemoproteomics screening and high-throughput optimisation” (Communications Chemistry, 2025).

Legend:
Experiment in all cases: log2 ratio of Biotin-Ahx-Ub-VS probe labelling (fragment/DMSO); higher = less target engagement (more negative = stronger competition), active = hit call of the paper (q ≤ 0.05, log2 ratio ≤ -1)
Settings in all cases: compound concentration: 200 uM; treatment time: 3 h
[1] = molecular target: USP34 (UniProt Q70CQ2)
Outline: (§1)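 Triplicate samples of HEK293T lysate, 495 µg each, received fragment at 200 µM or vehicle for 3 h, followed by Biotin-Ahx-Ub-VS (0.5 µM final) for 1 h. After NeutrAvidin enrichment of labelled DUBs and LysC/trypsin digestion, peptides were run by diaPASEF LC-MS/MS. The values are average log2 fragment/vehicle ratios from global-median-normalised Spectronaut label-free quantities, tested by unpaired t-test on proteins having ≥2 unique peptides.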

[2] = molecular target: T1, USP36 (UniProt Q9P275)
T1 sequence (whole entry): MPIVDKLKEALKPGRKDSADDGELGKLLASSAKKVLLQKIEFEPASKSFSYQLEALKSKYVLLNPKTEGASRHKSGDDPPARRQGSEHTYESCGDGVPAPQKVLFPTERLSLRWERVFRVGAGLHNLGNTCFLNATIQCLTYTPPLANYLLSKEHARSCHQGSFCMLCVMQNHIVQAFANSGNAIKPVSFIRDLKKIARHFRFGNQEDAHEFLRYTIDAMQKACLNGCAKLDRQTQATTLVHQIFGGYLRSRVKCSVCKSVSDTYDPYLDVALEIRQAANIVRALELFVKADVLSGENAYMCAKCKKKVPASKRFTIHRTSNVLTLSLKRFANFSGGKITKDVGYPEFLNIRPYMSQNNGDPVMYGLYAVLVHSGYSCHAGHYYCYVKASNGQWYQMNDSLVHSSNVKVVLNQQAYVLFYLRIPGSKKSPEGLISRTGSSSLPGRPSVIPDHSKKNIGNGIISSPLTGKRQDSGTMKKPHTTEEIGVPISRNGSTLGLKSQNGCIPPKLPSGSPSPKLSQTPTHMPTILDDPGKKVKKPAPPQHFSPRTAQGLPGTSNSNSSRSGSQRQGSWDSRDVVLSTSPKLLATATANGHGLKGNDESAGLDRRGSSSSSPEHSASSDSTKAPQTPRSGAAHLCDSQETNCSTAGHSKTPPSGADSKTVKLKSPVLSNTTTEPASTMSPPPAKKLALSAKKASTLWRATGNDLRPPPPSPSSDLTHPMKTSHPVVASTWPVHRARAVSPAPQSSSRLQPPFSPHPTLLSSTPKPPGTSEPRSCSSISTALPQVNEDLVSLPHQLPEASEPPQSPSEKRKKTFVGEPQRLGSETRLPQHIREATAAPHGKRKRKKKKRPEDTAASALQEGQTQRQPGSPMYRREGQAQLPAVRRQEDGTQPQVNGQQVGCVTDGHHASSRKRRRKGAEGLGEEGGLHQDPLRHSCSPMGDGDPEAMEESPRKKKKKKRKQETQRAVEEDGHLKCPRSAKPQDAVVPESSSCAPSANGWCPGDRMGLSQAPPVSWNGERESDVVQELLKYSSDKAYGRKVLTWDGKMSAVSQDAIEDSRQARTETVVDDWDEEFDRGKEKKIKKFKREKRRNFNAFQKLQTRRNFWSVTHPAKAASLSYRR
Outline: as §1

[3] = molecular target: T2, USP38 (UniProt Q8NB14)
T2 sequence (whole entry): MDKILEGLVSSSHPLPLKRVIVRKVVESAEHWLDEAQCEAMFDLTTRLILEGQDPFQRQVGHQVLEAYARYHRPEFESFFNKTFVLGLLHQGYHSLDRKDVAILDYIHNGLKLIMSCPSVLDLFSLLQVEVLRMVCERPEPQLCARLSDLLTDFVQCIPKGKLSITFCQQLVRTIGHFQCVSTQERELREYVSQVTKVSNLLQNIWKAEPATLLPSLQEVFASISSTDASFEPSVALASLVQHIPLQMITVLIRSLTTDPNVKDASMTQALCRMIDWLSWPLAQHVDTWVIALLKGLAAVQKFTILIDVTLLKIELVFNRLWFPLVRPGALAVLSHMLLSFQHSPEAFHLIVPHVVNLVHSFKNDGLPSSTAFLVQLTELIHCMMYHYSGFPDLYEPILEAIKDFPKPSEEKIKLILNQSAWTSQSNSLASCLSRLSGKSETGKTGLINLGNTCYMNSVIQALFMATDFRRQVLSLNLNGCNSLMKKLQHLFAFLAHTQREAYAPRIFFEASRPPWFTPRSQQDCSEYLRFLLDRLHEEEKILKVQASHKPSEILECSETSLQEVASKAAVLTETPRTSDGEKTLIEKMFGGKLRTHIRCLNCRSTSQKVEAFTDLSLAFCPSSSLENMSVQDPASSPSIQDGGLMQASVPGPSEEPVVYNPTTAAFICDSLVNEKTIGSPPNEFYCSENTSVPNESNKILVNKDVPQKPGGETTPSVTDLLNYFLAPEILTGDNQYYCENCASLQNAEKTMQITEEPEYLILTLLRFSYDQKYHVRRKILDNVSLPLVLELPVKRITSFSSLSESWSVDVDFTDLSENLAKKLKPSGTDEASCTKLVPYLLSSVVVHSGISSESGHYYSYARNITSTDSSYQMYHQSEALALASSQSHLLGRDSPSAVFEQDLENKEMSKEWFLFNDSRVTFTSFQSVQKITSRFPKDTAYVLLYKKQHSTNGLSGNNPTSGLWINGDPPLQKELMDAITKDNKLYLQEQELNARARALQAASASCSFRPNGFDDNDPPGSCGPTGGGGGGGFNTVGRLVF
Outline: as §1

[4] = molecular target: T3, USP39 (UniProt Q53GS9)
T3 sequence (whole entry): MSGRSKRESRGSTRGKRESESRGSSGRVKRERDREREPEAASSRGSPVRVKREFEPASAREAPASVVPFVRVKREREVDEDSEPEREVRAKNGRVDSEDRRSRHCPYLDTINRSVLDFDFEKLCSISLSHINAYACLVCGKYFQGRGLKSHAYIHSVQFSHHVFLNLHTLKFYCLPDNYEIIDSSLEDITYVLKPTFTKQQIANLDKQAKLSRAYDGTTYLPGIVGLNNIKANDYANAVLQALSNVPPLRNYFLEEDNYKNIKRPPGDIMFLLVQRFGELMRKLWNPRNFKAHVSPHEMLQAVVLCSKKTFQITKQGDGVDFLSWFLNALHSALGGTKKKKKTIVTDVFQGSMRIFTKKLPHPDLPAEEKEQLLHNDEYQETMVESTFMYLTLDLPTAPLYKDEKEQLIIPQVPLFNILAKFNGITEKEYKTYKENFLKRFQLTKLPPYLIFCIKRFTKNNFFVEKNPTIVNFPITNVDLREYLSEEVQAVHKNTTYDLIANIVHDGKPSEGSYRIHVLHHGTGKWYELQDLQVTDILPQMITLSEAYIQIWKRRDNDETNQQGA
Outline: as §1

[5] = molecular target: T4, USP4 (UniProt Q13107)
T4 sequence (whole entry): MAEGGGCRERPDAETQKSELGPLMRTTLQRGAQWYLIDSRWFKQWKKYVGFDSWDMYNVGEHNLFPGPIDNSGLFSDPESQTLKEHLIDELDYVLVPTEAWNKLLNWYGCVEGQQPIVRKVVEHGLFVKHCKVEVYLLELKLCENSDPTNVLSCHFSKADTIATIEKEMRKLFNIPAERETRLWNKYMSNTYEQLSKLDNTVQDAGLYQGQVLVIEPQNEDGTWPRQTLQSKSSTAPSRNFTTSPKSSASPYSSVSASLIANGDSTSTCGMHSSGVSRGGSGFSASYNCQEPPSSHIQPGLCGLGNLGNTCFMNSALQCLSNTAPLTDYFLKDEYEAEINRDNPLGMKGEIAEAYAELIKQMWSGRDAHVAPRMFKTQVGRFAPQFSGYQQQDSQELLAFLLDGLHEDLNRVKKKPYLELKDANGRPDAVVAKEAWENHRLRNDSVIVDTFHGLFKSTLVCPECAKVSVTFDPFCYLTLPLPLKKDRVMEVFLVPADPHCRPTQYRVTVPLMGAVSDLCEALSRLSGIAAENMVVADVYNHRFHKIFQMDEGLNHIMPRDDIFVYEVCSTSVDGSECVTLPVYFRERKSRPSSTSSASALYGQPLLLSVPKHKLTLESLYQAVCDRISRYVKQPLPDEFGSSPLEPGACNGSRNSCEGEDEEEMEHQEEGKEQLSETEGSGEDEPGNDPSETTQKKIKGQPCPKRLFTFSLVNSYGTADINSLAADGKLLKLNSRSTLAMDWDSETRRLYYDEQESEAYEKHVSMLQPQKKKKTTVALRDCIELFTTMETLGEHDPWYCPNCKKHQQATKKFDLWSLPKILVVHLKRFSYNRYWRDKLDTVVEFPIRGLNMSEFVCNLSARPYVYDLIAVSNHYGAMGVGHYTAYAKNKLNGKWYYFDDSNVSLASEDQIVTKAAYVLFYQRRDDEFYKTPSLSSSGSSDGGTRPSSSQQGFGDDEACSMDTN
Outline: as §1

Measured: log2 ratio of Biotin-Ahx-Ub-VS probe labelling

Sequence of USP34 (Q70CQ2 whole entry, the tested form may be a part): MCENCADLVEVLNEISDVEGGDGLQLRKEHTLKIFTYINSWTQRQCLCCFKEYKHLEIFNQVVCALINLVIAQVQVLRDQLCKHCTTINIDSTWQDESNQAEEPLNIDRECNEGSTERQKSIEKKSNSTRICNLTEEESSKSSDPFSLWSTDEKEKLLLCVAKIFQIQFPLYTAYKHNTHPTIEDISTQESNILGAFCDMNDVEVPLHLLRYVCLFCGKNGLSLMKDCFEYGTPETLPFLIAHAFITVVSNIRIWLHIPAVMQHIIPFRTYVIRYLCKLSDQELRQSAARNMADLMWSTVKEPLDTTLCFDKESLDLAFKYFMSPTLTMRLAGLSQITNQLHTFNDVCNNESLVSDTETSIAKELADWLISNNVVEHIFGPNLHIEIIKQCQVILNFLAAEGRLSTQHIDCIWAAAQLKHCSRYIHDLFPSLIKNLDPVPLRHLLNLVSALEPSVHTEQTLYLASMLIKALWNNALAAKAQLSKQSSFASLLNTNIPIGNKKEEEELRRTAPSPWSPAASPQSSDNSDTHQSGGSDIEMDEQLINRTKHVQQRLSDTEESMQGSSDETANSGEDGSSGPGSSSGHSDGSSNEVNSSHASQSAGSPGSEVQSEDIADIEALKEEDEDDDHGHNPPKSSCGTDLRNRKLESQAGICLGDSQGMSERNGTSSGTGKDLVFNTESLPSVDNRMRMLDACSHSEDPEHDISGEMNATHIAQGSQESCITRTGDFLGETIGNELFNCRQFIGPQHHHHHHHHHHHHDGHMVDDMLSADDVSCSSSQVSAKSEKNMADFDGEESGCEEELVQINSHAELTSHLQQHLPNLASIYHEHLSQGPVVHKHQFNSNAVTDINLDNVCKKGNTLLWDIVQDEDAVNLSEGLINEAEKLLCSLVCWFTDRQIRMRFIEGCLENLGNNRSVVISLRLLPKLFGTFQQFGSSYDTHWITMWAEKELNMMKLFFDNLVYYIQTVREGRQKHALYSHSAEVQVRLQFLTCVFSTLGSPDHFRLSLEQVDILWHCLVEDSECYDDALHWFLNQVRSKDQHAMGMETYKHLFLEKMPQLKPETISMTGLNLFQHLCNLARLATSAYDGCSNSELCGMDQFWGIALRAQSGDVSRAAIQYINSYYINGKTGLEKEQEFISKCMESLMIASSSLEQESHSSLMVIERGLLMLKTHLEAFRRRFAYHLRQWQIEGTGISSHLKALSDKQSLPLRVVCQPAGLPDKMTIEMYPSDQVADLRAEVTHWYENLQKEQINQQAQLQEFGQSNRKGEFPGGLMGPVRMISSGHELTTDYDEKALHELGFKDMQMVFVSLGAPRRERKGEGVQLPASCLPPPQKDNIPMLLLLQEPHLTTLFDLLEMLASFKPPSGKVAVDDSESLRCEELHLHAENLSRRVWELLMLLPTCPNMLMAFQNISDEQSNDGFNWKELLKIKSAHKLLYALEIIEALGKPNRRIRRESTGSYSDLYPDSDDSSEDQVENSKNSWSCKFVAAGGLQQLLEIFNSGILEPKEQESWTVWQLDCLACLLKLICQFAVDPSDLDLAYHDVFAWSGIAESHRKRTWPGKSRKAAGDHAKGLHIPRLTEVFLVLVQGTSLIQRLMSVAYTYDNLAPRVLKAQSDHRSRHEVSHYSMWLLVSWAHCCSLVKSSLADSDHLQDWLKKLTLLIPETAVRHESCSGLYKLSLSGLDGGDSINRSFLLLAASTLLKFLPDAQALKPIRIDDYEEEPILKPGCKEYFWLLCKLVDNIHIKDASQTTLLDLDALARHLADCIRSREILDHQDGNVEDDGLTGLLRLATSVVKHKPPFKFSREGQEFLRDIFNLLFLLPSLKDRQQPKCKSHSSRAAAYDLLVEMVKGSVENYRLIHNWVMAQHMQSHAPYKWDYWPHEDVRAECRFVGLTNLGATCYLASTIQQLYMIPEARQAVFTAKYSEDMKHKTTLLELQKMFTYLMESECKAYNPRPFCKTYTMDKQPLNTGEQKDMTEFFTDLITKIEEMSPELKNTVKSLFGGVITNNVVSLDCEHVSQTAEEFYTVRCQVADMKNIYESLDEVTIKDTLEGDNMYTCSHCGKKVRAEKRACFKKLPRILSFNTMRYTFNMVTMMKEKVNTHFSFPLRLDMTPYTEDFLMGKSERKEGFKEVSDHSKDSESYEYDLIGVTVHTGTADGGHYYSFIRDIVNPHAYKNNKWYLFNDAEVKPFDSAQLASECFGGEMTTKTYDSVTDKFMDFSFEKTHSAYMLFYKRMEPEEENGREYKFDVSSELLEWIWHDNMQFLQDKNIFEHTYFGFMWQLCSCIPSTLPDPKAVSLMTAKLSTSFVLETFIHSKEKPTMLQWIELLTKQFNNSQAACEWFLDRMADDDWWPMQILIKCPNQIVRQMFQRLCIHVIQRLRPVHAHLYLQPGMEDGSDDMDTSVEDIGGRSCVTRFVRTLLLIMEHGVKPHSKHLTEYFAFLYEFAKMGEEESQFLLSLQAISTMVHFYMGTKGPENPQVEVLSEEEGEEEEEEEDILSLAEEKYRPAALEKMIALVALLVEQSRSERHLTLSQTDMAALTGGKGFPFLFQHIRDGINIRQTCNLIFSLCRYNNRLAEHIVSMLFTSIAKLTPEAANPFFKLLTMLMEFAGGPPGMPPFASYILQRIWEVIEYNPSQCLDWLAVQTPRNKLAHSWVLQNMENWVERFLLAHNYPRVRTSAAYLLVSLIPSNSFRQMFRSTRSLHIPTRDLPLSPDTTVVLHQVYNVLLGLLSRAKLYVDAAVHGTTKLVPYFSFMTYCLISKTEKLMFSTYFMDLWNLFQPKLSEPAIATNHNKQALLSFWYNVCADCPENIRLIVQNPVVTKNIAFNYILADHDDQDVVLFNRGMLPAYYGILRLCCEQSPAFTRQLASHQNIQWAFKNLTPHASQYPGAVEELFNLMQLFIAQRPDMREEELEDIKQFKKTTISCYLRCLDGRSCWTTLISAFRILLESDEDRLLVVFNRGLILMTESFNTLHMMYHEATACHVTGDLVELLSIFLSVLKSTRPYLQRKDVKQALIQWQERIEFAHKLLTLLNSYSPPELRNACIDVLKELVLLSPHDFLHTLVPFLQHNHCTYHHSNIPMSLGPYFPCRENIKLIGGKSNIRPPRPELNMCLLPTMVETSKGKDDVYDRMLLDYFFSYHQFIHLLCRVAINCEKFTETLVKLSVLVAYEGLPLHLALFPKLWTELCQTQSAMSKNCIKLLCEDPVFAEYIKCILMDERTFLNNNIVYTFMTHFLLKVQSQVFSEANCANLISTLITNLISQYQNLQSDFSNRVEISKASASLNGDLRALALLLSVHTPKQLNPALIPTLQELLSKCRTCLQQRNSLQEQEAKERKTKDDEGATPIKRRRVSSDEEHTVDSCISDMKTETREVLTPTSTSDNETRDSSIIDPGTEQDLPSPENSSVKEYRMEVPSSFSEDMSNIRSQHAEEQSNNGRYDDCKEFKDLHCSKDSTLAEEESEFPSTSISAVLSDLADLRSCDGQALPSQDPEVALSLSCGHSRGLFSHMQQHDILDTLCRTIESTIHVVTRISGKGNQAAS

O=C(CCl)N1CCC(C(=O)N2CCCCCC2)CC1
inactive: [1] -0.0554 | [2] -0.258 | [3] -0.135 | [4] -0.143 | [5] 0.128
